The list is not random: actives were taken first. Their share in the collection is about 8.9%.
ALDH1A1 block = inhibitors of human aldehyde dehydrogenase 1A1 | P00352 | Purified ALDH1A1, NADH fluorescence, propionaldehyde substrate | Potency, µM (doses to about 75.3 µM), actives largely listed as inhibitors | 220,000 compounds, 7.3% hits; active means well fitted inhibition curve with a large enough effect, not every such curve was filed as active; inconclusive means small, poorly fitted or top-dose-only effect, or another doubt; inactive means no such curve, though single readings can be large or run the other way
IMPase Li inh = IMPase inhibition in cells with lithium potentiation; CHO-M1 cells, IP1 TR-FRET (IP-One), carbachol + lithium; Potency, µM (series often up to 59.4 µM), usual class: inhibitors; 210,000 compounds, 0.35% hits;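 further: IP1 builds up when IMPase is blocked and the TR-FRET signal falls; nearly all actives have a fitted effect of over 50% in size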
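Readout is a homogeneous TR-FRET IP1 immunoassay (Ex 320, Em 665 and 620), where raised cytosolic IP1 lowers signal. Cells were CHO-M1 treated 30 min at 37C with test compounds plus a little lithium; AC50 values came from Hill-equation fitting.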
IMPase inh = IMPase inhibition in cells | P97697 | CHO-M1 cells, IP1 accumulation, HTRF TR-FRET ratio | inhibition (IP1 accumulation), % at 46.1 µM | 120,000 tested, under 10 active | AID 901; active means well fitted curve in the direction sought with a large enough effect in the signal ratio, not every such curve was filed as active; inconclusive means small, poorly fitted or top-dose-only effect, or a change in a side signal; inactive means no such curve, though single readings can be large or run the other way; the % refers to the signal ratio;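 further: cells stimulated with carbachol in lithium chloride buffer; higher means more IMPase inhibition seen as more IP1 and lower FRET ratio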
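In this qHTS, compounds (final up to 46 uM) act on CHO-M1 cells that are then activated through the M1 receptor with carbachol, in pH 7.4 buffer containing 50 mM LiCl, for 30 min. IP1 accumulation is quantified by the IP-One immunoassay.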
NPSR antagonist = blocks cAMP signaling of the human neuropeptide S receptor; Q6W5P4; 220,000 compounds, 1% hits; CHO-NPSR cells, cAMP TR-FRET, antagonist mode; Potency, µM (highest dose often 38.3 µM), usual class: inhibitors; further: nearly all actives have a fitted effect of over 50% in size
Target sequence (Q6W5P4 whole entry, looked up): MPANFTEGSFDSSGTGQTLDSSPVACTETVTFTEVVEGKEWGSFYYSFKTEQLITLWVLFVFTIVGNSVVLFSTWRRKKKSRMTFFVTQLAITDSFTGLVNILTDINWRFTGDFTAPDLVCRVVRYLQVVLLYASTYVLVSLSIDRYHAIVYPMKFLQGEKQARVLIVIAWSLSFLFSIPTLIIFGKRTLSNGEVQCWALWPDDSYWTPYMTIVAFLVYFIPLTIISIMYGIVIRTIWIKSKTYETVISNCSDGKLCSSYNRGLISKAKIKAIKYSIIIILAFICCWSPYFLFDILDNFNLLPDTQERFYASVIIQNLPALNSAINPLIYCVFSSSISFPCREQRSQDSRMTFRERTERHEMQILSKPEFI
HPGD inh = HPGD (human) dehydrogenase inhibition; Potency, µM, usual class: inhibitors; AID 894; purified HPGD, NADH fluorescence kinetic, PGE2 substrate; 150,000 compounds, 4.3% hits; P15428; active means well fitted inhibition curve with a large enough effect, not every such curve was filed as active; inconclusive means small, poorly fitted or top-dose-only effect, or another doubt; inactive means no such curve, though single readings can be large or run the other way
Target sequence (P15428 whole entry, looked up): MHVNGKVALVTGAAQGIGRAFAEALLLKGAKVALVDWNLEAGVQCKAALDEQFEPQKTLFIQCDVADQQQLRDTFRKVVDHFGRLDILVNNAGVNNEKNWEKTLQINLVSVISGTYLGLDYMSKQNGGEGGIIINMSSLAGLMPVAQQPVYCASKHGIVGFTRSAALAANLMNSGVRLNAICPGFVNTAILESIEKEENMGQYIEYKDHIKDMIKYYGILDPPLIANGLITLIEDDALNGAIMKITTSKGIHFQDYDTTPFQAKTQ
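20 nM HPGD preincubated 15 min at room temperature with compound in 50 mM Tris-HCl pH 8, 0.01% Tween 20. Started with 1 mM NAD+ and 30 uM prostaglandin E2; NADH fluorescence (360/450 nm) read 5 times over 30-s intervals, last minus first.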
ALOX12 inhib = 12-hLO (ALOX12) enzyme inhibition; purified 12-hLO, xylenol orange hydroperoxide absorbance; Potency, µM (series often up to 57.1 µM), hits mostly inhibitors; 150,000 compounds, 0.12% hits; further: nearly all actives have a fitted effect of over 55% in size
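Purified human 12hLO (150 nM final) was preincubated with compounds for 15 min at room temperature in 25 mM Hepes pH 7.0, 0.01% Triton X-100, then reacted with 40 uM arachidonic acid for 30 min. Hydroperoxide was detected with ferrous iron/xylenol orange.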
Numbers stand for hits; – = inactive; ? = inconclusive; · = no result given; ! = not active in a repeat. Unless noted, the call rests on the fitted dose curve; in most records, active means well fitted curve in the direction sought with a large enough effect; inconclusive means small, poorly fitted or top-dose-only effect, or another doubt; inactive means no such curve, though single readings can be large; an effect the other way counts as inactive or inconclusive.

SMILES | ALDH1A1 block | IMPase Li inh | IMPase inh | NPSR antagonist | HPGD inh | ALOX12 inhib
O=c1[nH]c(=O)n(CCC2=CCCCC2)c(O)c1C=NCc1cccnc1 | 25.1µM | – | – | – | – | –
CN1C(=O)/C(=C/c2cccn2-c2ccc3ccccc3c2)C(=O)NC1=S | ? | – | – | ? | 14.1µM | ?
Cc1cc(/C=C2\C(=O)NC(=O)N(c3cccc(Br)c3)C2=O)c(C)n1C | – | – | · | – | – | –
O=P(Nc1ccccc1)(Nc1ccccc1)Oc1ccc(Cl)cc1 | – | – | – | – | 5.62µM | –
COc1ccc(N2C(=O)NC(=O)/C(=C/c3ccc(N4CCOCC4)cc3)C2=O)cc1 | 10µM | – | · | – | · | ·
CN1C(=O)C(=Cc2ccc(SC3CCCCC3)o2)C(=O)N(C)C1=O | 14.1µM | – | · | – | · | ·
Cc1ccc2nsnc2c1-n1c(C)nc2ccccc2c1=O | – | – | – | – | – | –
O=C(NCc1ccccn1)c1ccccc1Cl | ? | – | – | – | 6.31µM | –
C1CCc2nnnn2CC1 | – | – | – | – | – | –
COc1cccc(NP(=O)(Oc2ccc(Cl)cc2)Oc2ccc(Cl)cc2)c1 | – | – | · | ? | – | –
O=C1NC(=O)N(Cc2ccc(F)cc2)C(=O)/C1=C\c1ccc(N2CCCC2)cc1 | 0.251µM | · | · | – | · | ·
COC(=O)/C=C\C(=O)N[C@@H]1CC[C@@]2(O)[C@H]3Cc4ccc(O)c5c4[C@@]2(CCN3CC2CC2)[C@@H]1O5 | – | – | – | · | – | –
Cc1cccc(N2C(=O)NC(=O)/C(=C\c3ccc(N4CCOCC4)cc3)C2=O)c1 | · | · | · | – | · | ·
Nc1c(C(=O)NCc2ccco2)c2nc3ccccc3nc2n1Cc1ccc(F)cc1 | ? | – | – | 10µM | ? | –
Nc1c(C(=O)NCc2ccco2)c2nc3ccccc3nc2n1Cc1ccccc1 | ? | – | · | ? | ? | –
CC1=C(O)C(=O)C=C2C1=CC=C1[C@]2(C)CC[C@@]2(C)C3C[C@](C)(C(=O)O)CC[C@@]3(C)CC[C@@]12C (stereo partly specified) | – | – | · | · | 2µM | ?
O=C(O)CN1CCN(CC(=O)O)CC(=O)[O][Hg][O]C(=O)C1 | 1.58µM | – | · | · | 0.0398µM | 0.282µM
O=C(Nc1ccc2ccccc2c1)c1nn(C23CC4CC(CC(C4)C2)C3)cc1Br | ? | – | – | – | ? | –
O=C(Nc1nnc(SCc2ccccc2Cl)s1)C1COc2ccccc2O1 (stereo unspecified) | ? | – | – | – | 15.8µM | –
CCCn1c(C(=O)c2ccc(OC)cc2)nc2ccccc21 | – | – | · | – | · | ·
CCCCC/C=C\C[C@@H](/C=C/C=C\C/C=C\CCCC(=O)O)OO | – | – | · | · | – | –
CCOP(=O)(OCC)C(NC(=O)c1ccccc1Cl)=C(Cl)Cl | – | – | – | – | – | –
CC(=O)c1cn(Cc2ccccc2C#N)c2ccccc12 | 25.1µM | ? | · | – | · | ·
CN1CCN(Cc2cc(C(C)(C)C)c(O)c(C(C)(C)C)c2)CC1 | 22.4µM | – | – | – | – | –
Cc1cccc(N2C(=O)NC(=O)/C(=C/c3ccc(N4CCOCC4)cc3)C2=O)c1 | 11.2µM | – | · | – | · | ·
SMILES | ALDH1A1 block | IMPase Li inh | IMPase inh | NPSR antagonist | HPGD inh | ALOX12 inhib
COCCN1C(=O)NC(=O)/C(=C\c2ccc(F)cc2)C1=O | – | – | · | – | · | ·
O=C(O)CCn1cc(C=C2C(=O)NC(=S)NC2=O)c(-c2cc3ccccc3oc2=O)n1 | ? | – | · | – | · | ·
CCCCC/C=C\C/C=C\C/C=C\C/C=C\CCCC(=O)O | 7.94µM! | – | – | · | 15.8µM! | –
Cc1cc(C)cc(N2C(=O)NC(=O)/C(=C\c3cccn3-c3ccccc3)C2=O)c1 | – | – | · | – | 7.08µM | –
O=C(c1ccc2c(=O)n(Cc3ccc4c(c3)OCO4)c(=S)[nH]c2c1)N1CCC2(CC1)OCCO2 | ? | – | – | – | 31.6µM | –
C=CCn1c(O)c(C(C)=Nc2ccc(N(C)C)cc2)c(=O)[nH]c1=O | – | – | – | – | – | –
COC(=O)[C@@H]1C[C@H]2CC[C@H](O)C[C@H]2N1CC1CC1 | – | – | · | · | – | –
Cn1cccc1/C=C1/C(=O)NC(=O)N(C(C)(C)C)C1=O | · | · | · | – | · | ·
CCN(CC)c1ccc(C=C2C(=O)N(C)C(=S)N(C)C2=O)o1 | – | – | · | – | – | –
O=C1NC(=S)NC(=O)C1=Cc1cccn1-c1ccc(O)cc1 | 20µM | – | · | ? | · | ·
O=C1N=C(N2CCCCC2)SC1=C1CCCCC1 | 8.91µM | – | – | – | 20µM | –
CC(=O)NNc1ccccc1 | – | – | · | · | – | –
Clc1ccc(C(c2ccccc2Cl)C(Cl)(Cl)Cl)cc1 (stereo unspecified) | 22.4µM | – | · | · | – | –
Cc1ccc(O)c(C(=O)c2cc(C(=O)NCc3ccccc3)c(=O)n(Cc3ccccc3)c2)c1 | ? | – | – | – | – | –
CC(C)C(=O)c1cn(Cc2ccccc2C#N)c2ccccc12 | – | – | – | – | – | –
CC(C)(C)NC[C@H](O)COc1cccc2[nH]c(C#N)cc12 | – | – | · | · | · | ·
CN1C(=O)C(=Cc2ccc(N3CCCCC3)o2)C(=O)N(C)C1=S | 14.1µM | – | – | – | – | –
CC(=O)[O][Hg][c]1ccccc1 | 0.631µM | – | · | · | 0.251µM | ?
Cc1cc(C)cc(N2C(=O)NC(=O)/C(=C\c3cccn3-c3ccc(Cl)cc3)C2=O)c1 | ? | – | – | 5.01µM | ? | ?
CN1C(=O)C(=Cc2ccc(N3CCCCCC3)cc2)C(=O)N(C)C1=O | 0.112µM | · | · | – | · | ·
CCc1ccc(N2C(=O)NC(=O)/C(=C/c3cccn3CCOc3ccc(C)cc3)C2=O)cc1 | – | – | – | – | – | –
Clc1ccc(N2CCNCC2)nn1 | – | – | · | – | · | ·
O=C(c1cc(C(=O)NCc2ccccc2)c(=O)n(Cc2ccccc2)c1)c1cc(Br)ccc1O | – | – | · | – | 10µM | –
O=C(NCc1cccnc1)C(Cl)(Cl)Cl | – | – | · | – | – | –
CCOc1ccc(CN(CCc2ccc3c(c2)OCO3)Cc2cccc(C)c2)cc1 | · | · | – | · | · | ·
SMILES | ALDH1A1 block | IMPase Li inh | IMPase inh | NPSR antagonist | HPGD inh | ALOX12 inhib
CCOc1ccc(N2C(=O)NC(=O)/C(=C\c3ccc(N4CCOCC4)cc3C)C2=O)cc1 | ? | – | · | – | · | ·
O=c1c(O)c(-c2ccc(O)c(O)c2)oc2c(O)c(O)cc(O)c12 | 35.5µM | – | · | · | 17.8µM | –
O=C1NC(=O)N(c2ccc(F)cc2)C(=O)/C1=C/c1ccc(N2CCOCC2)cc1 | 3.98µM | – | · | – | · | ·
COc1c(CC=C(C)C)c2c(c3oc(=O)c(-c4ccc(O)cc4)c(O)c13)C=CC(C)(C)O2 | ? | – | · | · | – | –
Cc1ccc(N2C(=O)NC(=O)/C(=C\c3ccc(N4CCOCC4)cc3)C2=O)cc1 | 11.2µM | – | · | – | 35.5µM | –
Nc1cc(Cl)c2nonc2c1[N+](=O)[O-] | 20µM | – | – | – | ? | –
COc1cccc(CCNCc2c(F)cccc2F)c1 | 10µM | – | · | – | · | ·
CCCCC[CH2][Hg][S]C1=C2N=CNC2NC(N)=N1 (stereo unspecified) | 0.316µM | – | · | · | 0.708µM | ·

Compound activity deposited in PubChem by National Center for Advancing Translational Sciences (NCATS).
